PubChem BioAssay AID1671189 (National Center for Advancing Translational Sciences (NCATS), 2021)
Among all 1,100 compounds or so, about 70 (6%) were called active. Entries that show only a call come without a potency. About 22% were inconclusive and are not listed. This is one part of a sample in which actives are shown more often than they occur. The call rests on the fitted dose curve; in most records, active means well fitted curve in the direction sought with a large enough effect; inconclusive means small, poorly fitted or top-dose-only effect, or another doubt; inactive means no such curve, though single readings can be large or run the other way.

biological target: Polyunsaturated fatty acid lipoxygenase ALOX12 (Homo sapiens) (UniProt P18054); assay: Confirmatory qHTS assay for inhibitors of human arachidonate 12S-lipoxygenase (ALOX12): Round 2; settings: purified human 12-LOX, xylenol orange absorbance; series mostly up to 125 µM
Description: Assay Provider: Theodore R. Holman Ph.D. University of California, Santa Cruz, California Human lipoxygenase 12hLO is a member of the closely related lipoxygenase family of enzymes which catalyze the site-specific oxidation of arachidonic acid to various hormone precursor molecules and as such is a candidate for drug development in a variety of disease areas, such as cancer and inflammation. Inhibition of 12hLO activity was screened by utilizing arachidonic acid as a substrate. The extent of hydroperoxide product formation was measured by a secondary chromogenic reaction in which xylenol orange (XO, Sigma-Aldrich, cat. number 39,818-7) reacts with the ferric ions produced from the reaction between the hydroperoxide and ferrous ions. The Fe (III)-XO complex is characterized with red-shifted absorbance at 560 nm. A purified preparation of human 12hLO was supplied by Dr. Holman laboratory, University of California, Santa Cruz.
PROTOCOL TABLE SEQUENCE No. (e.g., 1, 2, 3, etc.); […] (e.g., Cells, Incubation, Reagent, etc.); VALUE; DESCRIPTION 1; Enzyme; 3 uL; 150 nM 12hLO enzyme solution dispensed in 1536-well Greiner black, clear bottom plates. 2; Compound; 23 nL; compounds and controls were added. 3; Incubate; 15 min; room temperature. 4; Substrate; 1 uL; 40 uM arachidonic acid (final concentration). 5; Incubate; 30 min; room temperature. 6; Reagent; 4 uL; Fe-XO solution was added to each well. 7; Incubation; 30 min; room temperature 8; Detector; absorbance; Read 1 at 405 nm absorbance using ViewLux (PerkinElmer) CCD imager. 9; Detector; absorbance; Read 2 at 573 nm absorbance using ViewLux (PerkinElmer) CCD imager. NOTES (numbers refer to sequence above) 1; 150 nM 12hLO (final concentration) in buffer solution (25 mM Hepes, 0.01% Triton X-100, pH 7.0) was dispensed in columns 1, 2, 5-48. Column 1 is neutral (100% activity). Buffer only was dispensed in columns 3 and 4 as no enzyme negative controls. The plates were covered with metal lids with gas-exchange holes. 2; Compounds were pin transferred via a Kalypsys Pin Tool (Wako USA) in column 5 - 48. Control compound was transferred in column 2, titration of nordihydroguaiaretic acid (NDGA, Sigma-Aldrich, N5023) with top concentration of 20 mM in DMSO then 1:3 dilution in duplicate. Dilution factor of 23 nL into 4 uL final assay volume. 3; Covered assay plates were incubated for 15 min at room temperature. 4; Substrate was added to start the reaction; 40 uM arachidonic acid (Sigma-Aldrich, St. Louis, MO) was dispensed throughout the plate. 6; Chromogenic detection reagent solution (divalent iron/xylenol orange, Fe-XO) was added to each well: 200 uM xylenol orange, 300 uM ferrous ammonium sulfate prepared freshly in 50 mM sulfuric acid. 8, 9; Two absorbance readouts were obtained at 405 nm and at 573 nm using a ViewLux high-throughput CCD plate imager (PerkinElmer). The 573 to 405 (Read 2 / Read 1) absorbance ratio was used to compute reaction progress.
Potency means the concentration at half of the fitted maximal effect.

Sequence of Polyunsaturated fatty acid lipoxygenase ALOX12 (Homo sapiens) (P18054 whole entry, looked up): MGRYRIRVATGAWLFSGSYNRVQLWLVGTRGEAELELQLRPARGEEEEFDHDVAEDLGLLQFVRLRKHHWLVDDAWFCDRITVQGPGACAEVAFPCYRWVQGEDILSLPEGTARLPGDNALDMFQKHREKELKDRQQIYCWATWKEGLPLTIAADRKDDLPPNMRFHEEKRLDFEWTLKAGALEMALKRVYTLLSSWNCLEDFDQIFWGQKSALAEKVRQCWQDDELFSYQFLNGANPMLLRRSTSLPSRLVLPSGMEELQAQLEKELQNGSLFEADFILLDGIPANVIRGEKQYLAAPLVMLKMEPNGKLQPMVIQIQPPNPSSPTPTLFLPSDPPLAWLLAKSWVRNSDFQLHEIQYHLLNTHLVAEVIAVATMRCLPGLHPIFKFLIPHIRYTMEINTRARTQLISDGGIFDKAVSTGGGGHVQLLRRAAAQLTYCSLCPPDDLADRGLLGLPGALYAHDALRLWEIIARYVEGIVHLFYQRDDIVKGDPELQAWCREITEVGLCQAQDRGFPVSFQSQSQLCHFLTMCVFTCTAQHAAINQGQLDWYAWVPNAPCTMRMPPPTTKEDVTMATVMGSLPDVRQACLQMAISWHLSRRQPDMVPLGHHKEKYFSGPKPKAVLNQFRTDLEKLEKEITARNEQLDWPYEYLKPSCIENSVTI

Row | Compound | Potency
1 | CSc1ccc(-c2ccc(=O)n3c2[C@@H]2C[C@@H](CN(S(C)(=O)=O)C2)C3)cc1 | inactive
2 | CCN1C[C@]2(COC(=O)c3ccccc3N3C(=O)CC(C)C3=O)CC[C@H](OC)[C@@]34C5C[C@@H]6[C@@H](OC)C[C@@](O)(C5[C@H]6OC)[C@](O)([C@@H](OC)C23)[C@@H]14 (stereo not given in full) | inactive
3 | Cc1o[nH]c(=O)c1C[C@H](N)C(=O)O | inactive
4 | N[C@@]1(C(=O)O)CC[C@H](C(=O)O)C1 | inactive
5 | O=C(Nc1ccc2n(c1=O)C[C@H]1C[C@@H]2CN(Cc2ccc(F)cc2)C1)c1cccs1 | inactive
6 | O=C(O)C1CN(Cc2ncc[nH]2)CCN(C(=O)Cc2cccs2)C1 (stereo not given) | inactive
7 | O=C(Cc1ccc(Cl)cc1)N1Cc2ccccc2CC2(CCCN2CC2CCNC2)C1 (stereo not given) | inactive
8 | CSc1ccc(-c2ccc(=O)n3c2[C@@H]2C[C@@H](CN(S(=O)(=O)c4cccs4)C2)C3)cc1 | 15.8 µM (active)
9 | C#C[C@H]1CN2CC[C@H]1C[C@@H]2COC(=O)NCCC | 17.8 µM (active)
10 | O=C(O)C1=NOC2CN(Cc3cccc(Br)n3)CC12 (stereo not given) | inactive
11 | CCCS(=O)(=O)N1C[C@@H]2C[C@H](C1)c1c(-c3ccc(Cl)cc3)ccc(=O)n1C2 | inactive
12 | COc1ccccc1NC(=O)Nc1ccc2n(c1=O)C[C@H]1C[C@@H]2CN(C2CCOCC2)C1 | 14.1 µM (active)
13 | c1cc2nc(C3CCNCC3)[nH]c2cn1 | inactive
14 | CSc1ccc(CN2CCN(C(=O)COc3ccc(C)cc3)CC2)cc1 | inactive
15 | CCOc1ccc(CN(CCc2ccc3c(c2)OCO3)Cc2ccc(C)cc2)cc1 | inactive
